The full ranking holds about 33,000 sequences; the median of “E-score (-0.5 to 0.5)” is about -0.054, and the highest 2% start at about 0.39. Many of the other results were omitted from the sample, so the highest values are more common in it than they were.
Target: Ylr278c (UniProt Q05854)
Test: PBM E-score (8-mer binding enrichment) (E-score (-0.5 to 0.5)); higher = stronger / more preferred TF binding
Details: protein concentration: 200 nM; construct: GST-DNA-binding domain
Procedure, shortened: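 Masliner-normalised scans of fluorescent anti-GST signal were the basis for scoring. That signal came from GST-tagged yeast transcription factors applied at about 100-200 nM to double-stranded universal all-10-mer Agilent arrays on fresh or once-stripped slides. Each ungapped eight-base word, pooled with its reverse complement, received an E-score from the Universal PBM Analysis Suite.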

Chain of UniProt Q05854 (Q05854 whole entry): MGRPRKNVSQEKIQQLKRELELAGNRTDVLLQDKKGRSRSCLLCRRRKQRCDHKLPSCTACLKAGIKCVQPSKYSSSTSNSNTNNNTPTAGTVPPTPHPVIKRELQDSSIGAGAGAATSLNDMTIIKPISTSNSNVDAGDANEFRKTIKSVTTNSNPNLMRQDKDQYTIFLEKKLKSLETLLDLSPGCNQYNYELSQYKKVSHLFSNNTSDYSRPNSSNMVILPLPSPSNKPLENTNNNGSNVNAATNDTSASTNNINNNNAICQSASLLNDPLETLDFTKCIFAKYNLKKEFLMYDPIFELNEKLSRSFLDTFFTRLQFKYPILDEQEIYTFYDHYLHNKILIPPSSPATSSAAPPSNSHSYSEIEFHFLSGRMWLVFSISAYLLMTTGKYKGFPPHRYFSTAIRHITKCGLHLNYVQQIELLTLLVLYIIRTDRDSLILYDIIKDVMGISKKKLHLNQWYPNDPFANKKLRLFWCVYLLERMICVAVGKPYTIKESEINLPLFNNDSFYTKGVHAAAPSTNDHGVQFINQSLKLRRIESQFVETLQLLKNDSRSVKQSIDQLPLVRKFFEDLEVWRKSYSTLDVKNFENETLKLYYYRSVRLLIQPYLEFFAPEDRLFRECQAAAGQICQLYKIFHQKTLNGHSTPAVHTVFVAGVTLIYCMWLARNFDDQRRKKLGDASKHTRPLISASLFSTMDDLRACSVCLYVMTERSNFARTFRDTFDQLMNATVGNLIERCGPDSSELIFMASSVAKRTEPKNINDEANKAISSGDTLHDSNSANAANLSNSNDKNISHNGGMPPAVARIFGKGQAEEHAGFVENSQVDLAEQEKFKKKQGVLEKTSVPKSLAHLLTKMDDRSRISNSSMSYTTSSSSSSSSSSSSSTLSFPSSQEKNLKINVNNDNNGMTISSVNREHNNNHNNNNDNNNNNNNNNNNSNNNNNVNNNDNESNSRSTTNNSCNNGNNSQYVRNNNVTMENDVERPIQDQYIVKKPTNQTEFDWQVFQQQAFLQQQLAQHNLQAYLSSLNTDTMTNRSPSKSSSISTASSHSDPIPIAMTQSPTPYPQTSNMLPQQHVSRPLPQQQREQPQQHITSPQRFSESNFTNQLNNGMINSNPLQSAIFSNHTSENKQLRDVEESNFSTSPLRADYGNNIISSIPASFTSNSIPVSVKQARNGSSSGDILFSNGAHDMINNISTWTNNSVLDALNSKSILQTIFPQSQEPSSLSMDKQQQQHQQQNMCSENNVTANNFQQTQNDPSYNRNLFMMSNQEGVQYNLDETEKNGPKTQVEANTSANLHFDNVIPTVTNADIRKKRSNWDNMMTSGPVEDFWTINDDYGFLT

Sequence | PBM E-score
TCCGAACA | 0.429
CGCCGGCA | 0.39
AGTCCGCA | 0.372
CGGGAGCC | 0.0673
ATTTAAGA | -0.154
GGCTCCAA | -0.0143
ACAATGGT | -0.255
ACACATCA | 0.0404
TCCGCTAA | 0.267
CCGGGGGA | 0.378
GCCGGACA | 0.447
ACCTAGAG | -0.141
ACGCGGAT | 0.23
AGCGCCAT | -0.199
GGGCAACA | 0.0452
CATTGAGA | -0.119
GCTCGTTA | -0.188
AGGACAAA | -0.0109
TCCGGAAA | 0.456
CGACGCAA | 0.114
CAATCGGC | 0.129
ACGGATTC | 0.246
GAGCCTAC | 0.0364
AGAAGGAT | -0.269
GAGGTGAA | -0.0886

Sequence | PBM E-score
ACTCCGGA | 0.494
AATCGGCC | 0.24
GGTTCGGA | 0.42
ATCCCGAG | 0.308
GGTTTCAC | 0.0826
CCGTCGGA | 0.415
CCAAAGCA | -0.107
ATCAGGAA | -0.0943
ACTGTTTC | -0.0349
CGCCCGAA | 0.111
GCGCATAA | -0.0332
ACTAGCTC | -0.157
CGGAGAAG | 0.453
CCTCTACA | -0.252
ACGGACGG | 0.209
ACGCGAAC | -0.00887
CGAGAAAA | -0.0264
ATCCCGTC | 0.231
AATCGGGC | 0.0936
AATATGCC | -0.0168
ACGACCCC | 0.0131
TCGCGGAA | 0.342
GAATCCGA | 0.368
GGGCATTA | -0.0729
ACTACTTA | -0.0798

Sequence | PBM E-score
AGTCGGAC | 0.366
AGCGGACC | 0.252
ATAGTGTA | -0.188
GCTACCCA | -0.196
GACTCGGC | 0.134
AATTCTGT | -0.0602
CGAAAGCG | -0.00844
GTCCCGGA | 0.439
GACGGAAA | 0.35
ATCGGCGG | 0.42
ATTTCGTA | -0.062
CATTTTCG | 0.173
CCGGTATC | 0.32
ACCGGAAA | 0.369
GTCCGAGA | 0.416
CCGGCCGA | 0.415
GTTCCGGA | 0.45
AGGAGGTC | -0.0814
AACCCCGG | 0.458
ATCGCCAC | -0.0201
ACACCGTA | 0.102
ACTCCCCT | 0.174
ACCGGTAA | 0.297
ACCCGGCG | 0.258
ACGCATGC | -0.0181

Sequence | PBM E-score
AGCAATCA | -0.118
TCCCTCAA | -0.106
AATCCGAC | 0.402
ATATGCAA | -0.0841
CAATTCCA | -0.0617
GGCCGGTA | 0.261
CCACCGGG | 0.329
CTATCGGC | 0.239
AGCCAGCC | -0.18
ACACTCCT | -0.0208
AGCTAGAC | -0.174
ATTCGCTA | -0.0743
AGTCGGAG | 0.41
GTGGAGTA | -0.135
ATGCAGCG | 0.0411
ACTCTGGA | -0.117
AAGCGGAG | 0.355
ATCTCCCG | 0.301
CGACTTAG | -0.168
CGAAAGAC | 0.133
ATGGAGCG | -0.0671
ATCCGGAA | 0.432
AGGCCCCT | -0.194
AACCCCGA | 0.431
AACTCCTG | 0.152

Sequence | PBM E-score
ATGGATGC | -0.0459
CGGAATAA | 0.433
AACAACAC | -0.0906
GGTCCAAA | 0.0394
GGAATTCA | 0.183
CCGGATTC | 0.405
CCAGCTCC | 0.22
CCGGACCC | 0.391
CTTGACAC | -0.193
CCCCGGGA | 0.378
ACCTCATG | -0.349
CCCCGGTC | 0.368
CGGAATTA | 0.466
ACTGCTCT | -0.15
TTCGGAAA | 0.419
AACCGCAC | -0.0338
AGTTAGAC | -0.0203
ATGTACTC | -0.0177
GACCCAGC | -0.272
AAGGGCTG | -0.213
TTCCGAAA | 0.43
AAGGCCGC | 0.188
ATAATGCA | -0.276
ACCAGATA | -0.0605
AGTCCGCG | 0.369

Sequence | PBM E-score
CGCCGCAC | 0.222
CATTGTCC | 0.314
AGAACCGG | 0.345
CTCCGACA | 0.438
AGTCCGGC | 0.44
CAGATCTA | -0.168
CAACTCGC | -0.0405
AGTTCGGC | 0.185
TATCCGGA | 0.469
ACTCGCAT | -0.0232
ATCTCCCA | 0.0776
CGTTCGTA | 0.0114
TCGGCGAA | 0.372
CCGCGCGC | 0.28
CTAGTTCC | 0.0969
CCACCGAC | 0.0976
CATGCTAG | -0.256
GCCATCGC | -0.0776
ATCCCCGA | 0.379
ACGCCGGG | 0.365
AGGTCCAG | -0.113
GTCGGAGA | 0.444
AGTCTCCC | 0.102
CGGAGAGC | 0.389
GGCCGAAA | 0.254

Sequence | PBM E-score
CATTGGCA | -0.208
CCCGGATA | 0.351
ACGGAGAC | 0.39
ACTGGTGC | -0.0757
AAGTAGGA | -0.313
GAATGCAA | 0.00843
ATCGGAAG | 0.332
ACTCCAGC | -0.122
ACATTGAG | -0.114
GGCCCGGA | 0.395
AGTCCGGG | 0.44
ATCCGGCG | 0.432
CTCTCCGA | 0.394
CGCCCAAC | 0.0317
CGGGGTTA | 0.437
GAGGATAC | -0.125
TGGGCCCA | 0.026
GCGGAGGA | 0.406
ATTGGCCC | -0.211
TACTCCTA | -0.187
AGGAGATA | -0.016
AAGCTATG | -0.249
ATGGTCAC | -0.0597
ACTCTTCA | -0.191
AAGACGTA | -0.154

Sequence | PBM E-score
TCGGAGAA | 0.465
CGCAACAC | 0.111
CGAGGGCC | 0.0992
CGTGCGGA | 0.279
AAAGCGAC | 0.031
CTCCCCGA | 0.268
AACCCGGC | 0.313
GCTAGATA | -0.085
AGTGCGGG | 0.258
CACCGTGC | -0.0579
ACTAACGC | 0.0051
AATCCGTC | 0.297
GTGTCCGA | 0.374
GCGCGGGA | 0.248
CAGGGGAC | -0.151
CCAGTAGG | -0.101
AAAAGCCC | 0.151
CCCTCCGC | 0.259
CGGAACAC | 0.353
CATTTGGG | -0.0571
ACGGAGGC | 0.302
CGAGTCCG | 0.391
CGCATAAC | -0.0515
AGGAATTC | -0.0584
AGTCTCCG | 0.434

Sequence | PBM E-score
CCCCGGAA | 0.406
ATCCGCCG | 0.401
CGGAATCA | 0.39
TACCGGGA | 0.381
ATCTTCGG | 0.303
GTTGCTTA | -0.107
GCCTCCAA | -0.134
CAGTATCG | 0.0195
CCAGACGA | -0.149
GTGGAATA | 0.0653
GATCCGGC | 0.407
AGGACGTC | 0.0253
AAGACAGC | -0.0488
ATTTCCGG | 0.475
ATCCGCGC | 0.251
ATCGGTCC | 0.325
AGCCCGGA | 0.448
GGGGATTA | 0.175
GCCGGGAA | 0.329
CCTCCAGC | -0.37
CTCAGCCA | -0.0917
GCATCGGA | 0.437
CCAGCTAG | -0.391
GGGCGTTA | -0.101
AACCGGAC | 0.414

Sequence | PBM E-score
GAGTGACA | -0.00079
AACTTATA | 0.0873
CCGGTCCC | 0.355
CACCTAAG | -0.134
CAGGCTGG | -0.0868
GCCGGTAA | 0.341
AAGAGAGT | -0.0766
ATTCAAGG | -0.282
CGGAAAAA | 0.446
ACTAGTGG | -0.0388
ATAAGTAA | 0.0323
AGTCCGTA | 0.328
GCGTGAGA | -0.0361
CTTCGGGC | 0.0457
CTGAAAAG | -0.131
AACCGGAG | 0.48
ACCCGGGG | 0.246
CAATCGGG | 0.219
AATCCACA | -0.0935
AAATCCGA | 0.449
CAACTGCA | -0.174
ACGGACAT | 0.392
CAAGCTGC | -0.103
ACCTCTTA | 0.176
AGCCCGGC | 0.332

Sequence | PBM E-score
ATGTTCCG | 0.429
CACTGTAC | -0.378
CTGGCGGC | 0.207
GCCGCGCA | 0.21
TAATCGGA | 0.417
CGGAGCGC | 0.391
GAGCACGC | -0.106
AAACGACC | -0.0492
ATTGTCCG | 0.452
GAGGGTCC | 0.173
GCTCCATA | -0.175
ATAGTCAG | -0.158
GAAGCGGC | 0.125
AACGGAAG | 0.0937
AAAGCCGG | 0.391
AACGGACA | 0.321
AGGAGACA | -0.0751
CTGTCTGC | -0.222
GCTGTCTA | -0.154
AAACCCGA | 0.384
TCCTCAGA | 0.0167
CGTATATA | -0.111
GCCCTTCC | -0.0379
TATTCCCA | 0.138
GGGGTCAC | -0.0137

Sequence | PBM E-score
AGGTTGGG | -0.122
GGACCGGA | 0.442
CGTAGAAC | -0.0134
CTGCGGCC | 0.2
AGTCCGAA | 0.425
AAGATTCT | -0.242
ATCGGAGG | 0.426
CGGCCCCC | 0.173
CCACTCCG | 0.437
GGCGTGTA | -0.155
CACCCCGG | 0.314
ATCCCCCC | -0.298
ACGGCGCC | 0.184
TAAGAGGA | -0.0178
TACCCGCA | 0.157
CACCGGCG | 0.383
AAACGCCG | 0.412
CAGGATCG | 0.00336
CGTCGGAG | 0.441
ACGGCGGC | 0.167
GTCCGACA | 0.393
CGGATTTC | 0.448
CATCCCAC | -0.135
AGCAATCG | -0.0973
ATTCCGCG | 0.439

Sequence | PBM E-score
CTGGGCAC | -0.183
CACGGACG | 0.22
AGAAGGCC | 0.0969
CCGCTGCA | 0.0719
ACGCCGCT | 0.224
CCACTCCC | 0.0826
CTACGGAA | 0.197
ATGCCCCA | -0.0328
TCGGGAAA | 0.35
AATCGAGA | -0.115
TGATCTAA | -0.15
ATAAATAT | 0.106
AACACCTC | -0.251
AATCCGGG | 0.417
GGTCCGAA | 0.439
ATCCGCCA | 0.196
GTTTCCGA | 0.369
GCTCTGGA | -0.1
ATCGGTGG | 0.13
CAGGTCAG | -0.0413
CATGTTGA | -0.0612
AATCCGTA | 0.195
CCTCCGCA | 0.359
CGGAGAAA | 0.477
AACGGACT | 0.328

Sequence | PBM E-score
AACGGAAA | 0.374
ATCGTGAA | 0.00733
ACTGGACA | -0.189
TCCAGAGA | -0.212
GCAGAGCC | -0.128
GGTCCGGA | 0.446
ATACCGTC | 0.153
AACGCCGG | 0.424
CGCGGAGC | 0.41
GATCCGCC | 0.276
ATACTCCG | 0.487
ACCCTAAA | 0.099
GCAGTCGA | -0.0263
CTTTCGGA | 0.451
AAGCGCAA | 0.0312
CTCTCCCA | -0.148
ACCGGGGG | 0.293
CAGTCCAA | -0.218
CTGGGTCC | 0.0219
GGGCCGTA | 0.0879
AAAGCAGC | -0.0496
